# Assay results from article PMC7862700, “An all-to-all approach to the identification of sequence-specific readers for epigenetic DNA modifications on cytosine”.
# Assays:
# Test in all cases: DAPPL (digital affinity profiling via proximity ligation, sequencing); 10 mM Tris-HCl pH 7.5, 50 mM NaCl, 1 mM DTT, 4% glycerol, room temperature, 30 min; GST-TFs on glutathione beads, 16-mer random dsDNA library, 0.1% formaldehyde crosslink after washing; high values mean tight binding
# FEV = target: T1, FEV (Homo sapiens, UniProt Q99581 1-238); conditions: protein: recombinant; tags: N-terminal GST; dsDNA, one strand shown
# T1 sequence: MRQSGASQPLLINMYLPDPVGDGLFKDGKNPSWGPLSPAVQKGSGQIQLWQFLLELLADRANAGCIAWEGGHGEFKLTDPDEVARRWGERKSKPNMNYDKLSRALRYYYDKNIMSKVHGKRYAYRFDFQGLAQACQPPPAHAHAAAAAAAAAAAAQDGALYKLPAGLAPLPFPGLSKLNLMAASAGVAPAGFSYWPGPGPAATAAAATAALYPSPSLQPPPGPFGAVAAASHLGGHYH
# Procedure, shortened: (§1)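 Binding signal is defined as a hexamer's read frequency for one factor over its frequency for the tag-only sample. To obtain reads, GST-fused human transcription factors were expressed in yeast, captured on glutathione beads, barcoded with DNA and pooled with that sample. Pools met 200 nmole of a 16-mer random double-stranded DNA library in Tris/NaCl/DTT/glycerol buffer for 30 min at room temperature before washing, 0.1% formaldehyde crosslinking, proximity ligation (BsaI/T4 ligase, 1 h, 37 °C), PCR and Illumina NextSeq500 sequencing.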
# ETV5 = ETV5 (Homo sapiens, UniProt P41161 1-510); conditions: protein: recombinant; tags: N-terminal GST; dsDNA, one strand shown
# Procedure, shortened: as §1
# HSF1 = HSF1 (Homo sapiens, UniProt Q00613 1-529); conditions: protein: recombinant; tags: N-terminal GST; chain copies: 3; dsDNA, one strand shown
# Procedure, shortened: as §1
# SPIC = target: T2, SPIC (Homo sapiens, UniProt Q8N5J4 1-248); conditions: protein: recombinant; tags: N-terminal GST; dsDNA, one strand shown
# T2 sequence: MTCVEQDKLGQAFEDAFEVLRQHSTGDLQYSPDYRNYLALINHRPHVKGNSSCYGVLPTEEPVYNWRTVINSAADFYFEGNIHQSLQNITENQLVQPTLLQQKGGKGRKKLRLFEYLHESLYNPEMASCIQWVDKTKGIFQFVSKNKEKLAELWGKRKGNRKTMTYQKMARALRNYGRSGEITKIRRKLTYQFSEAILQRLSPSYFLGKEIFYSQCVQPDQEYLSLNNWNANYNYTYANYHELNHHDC
# Procedure, shortened: as §1
# ELF4 = ELF4 (Homo sapiens, UniProt Q99607 1-663); conditions: protein: recombinant; tags: N-terminal GST; dsDNA, one strand shown
# Procedure, shortened: as §1
# ELK4 = target: T3, ELK4 (Homo sapiens, UniProt P28324-2 1-405); conditions: protein: recombinant; tags: N-terminal GST; dsDNA, one strand shown
# T3 sequence: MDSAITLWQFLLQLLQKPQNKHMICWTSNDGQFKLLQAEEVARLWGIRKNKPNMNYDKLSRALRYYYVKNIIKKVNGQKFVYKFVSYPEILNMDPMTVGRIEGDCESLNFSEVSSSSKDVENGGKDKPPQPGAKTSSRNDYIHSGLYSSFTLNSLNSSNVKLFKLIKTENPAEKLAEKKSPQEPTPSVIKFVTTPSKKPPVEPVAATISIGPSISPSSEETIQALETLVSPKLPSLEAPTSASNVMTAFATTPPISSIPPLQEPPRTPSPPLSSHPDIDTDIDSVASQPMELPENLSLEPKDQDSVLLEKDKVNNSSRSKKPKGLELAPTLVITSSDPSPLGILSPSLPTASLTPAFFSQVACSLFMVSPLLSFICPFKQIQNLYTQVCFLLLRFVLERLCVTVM
# Procedure, shortened: as §1
# ETV2 = target: T4, ETV2 (Homo sapiens, UniProt O00321 1-342); conditions: protein: recombinant; tags: N-terminal GST; dsDNA, one strand shown
# T4 sequence: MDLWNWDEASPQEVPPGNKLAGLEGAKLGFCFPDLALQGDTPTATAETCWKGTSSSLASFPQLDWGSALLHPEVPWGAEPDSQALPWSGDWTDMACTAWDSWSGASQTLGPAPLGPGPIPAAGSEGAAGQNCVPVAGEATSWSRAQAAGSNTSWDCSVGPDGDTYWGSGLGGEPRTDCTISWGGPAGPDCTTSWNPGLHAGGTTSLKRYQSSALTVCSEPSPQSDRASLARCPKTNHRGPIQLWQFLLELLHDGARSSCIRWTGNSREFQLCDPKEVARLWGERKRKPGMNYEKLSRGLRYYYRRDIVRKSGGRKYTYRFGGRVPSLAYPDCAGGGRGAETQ
# Procedure, shortened: as §1
# ELF3 = target: T5, ELF3 (Homo sapiens, UniProt P78545 1-371); conditions: protein: recombinant; tags: N-terminal GST; dsDNA, one strand shown
# T5 sequence: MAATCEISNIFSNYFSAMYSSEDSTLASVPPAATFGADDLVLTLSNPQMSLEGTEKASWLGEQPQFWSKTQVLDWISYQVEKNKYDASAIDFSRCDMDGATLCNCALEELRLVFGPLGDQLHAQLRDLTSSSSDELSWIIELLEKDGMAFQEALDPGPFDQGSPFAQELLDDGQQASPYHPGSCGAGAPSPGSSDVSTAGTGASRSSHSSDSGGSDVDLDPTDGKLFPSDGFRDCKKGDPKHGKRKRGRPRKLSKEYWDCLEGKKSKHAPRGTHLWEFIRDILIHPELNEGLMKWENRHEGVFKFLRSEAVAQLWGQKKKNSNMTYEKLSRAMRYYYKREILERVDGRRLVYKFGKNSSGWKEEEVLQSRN
# Procedure, shortened: as §1
# CRX = CRX (Homo sapiens, UniProt O43186 1-299); conditions: protein: recombinant; tags: N-terminal GST; dsDNA, one strand shown
# Procedure, shortened: as §1
# ETV1 = ETV1 (Homo sapiens, UniProt P50549 1-477); conditions: protein: recombinant; tags: N-terminal GST; dsDNA, one strand shown
# Procedure, shortened: as §1
# ERF = target: T6, ERF (Homo sapiens, UniProt P50548 1-548); conditions: protein: recombinant; tags: N-terminal GST; dsDNA, one strand shown
# T6 sequence: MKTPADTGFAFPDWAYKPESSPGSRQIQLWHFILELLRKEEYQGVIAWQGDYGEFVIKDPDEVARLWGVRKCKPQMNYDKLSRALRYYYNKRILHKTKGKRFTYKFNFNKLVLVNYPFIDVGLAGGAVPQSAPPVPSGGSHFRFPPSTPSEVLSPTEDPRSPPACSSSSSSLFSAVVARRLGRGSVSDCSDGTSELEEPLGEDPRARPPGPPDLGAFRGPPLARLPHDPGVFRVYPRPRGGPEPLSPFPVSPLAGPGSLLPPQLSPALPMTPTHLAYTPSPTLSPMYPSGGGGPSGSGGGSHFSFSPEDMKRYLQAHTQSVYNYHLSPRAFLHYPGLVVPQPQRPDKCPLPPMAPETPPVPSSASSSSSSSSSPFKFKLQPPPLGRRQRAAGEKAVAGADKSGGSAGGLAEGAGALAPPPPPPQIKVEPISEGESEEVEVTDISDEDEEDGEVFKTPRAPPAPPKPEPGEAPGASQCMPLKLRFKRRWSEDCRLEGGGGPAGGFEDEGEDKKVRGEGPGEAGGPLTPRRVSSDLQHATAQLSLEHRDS
# Procedure, shortened: as §1
# ETV3L = target: T7, ETV3L (Homo sapiens, UniProt Q6ZN32 1-361); conditions: protein: recombinant; tags: N-terminal GST; dsDNA, one strand shown
# T7 sequence: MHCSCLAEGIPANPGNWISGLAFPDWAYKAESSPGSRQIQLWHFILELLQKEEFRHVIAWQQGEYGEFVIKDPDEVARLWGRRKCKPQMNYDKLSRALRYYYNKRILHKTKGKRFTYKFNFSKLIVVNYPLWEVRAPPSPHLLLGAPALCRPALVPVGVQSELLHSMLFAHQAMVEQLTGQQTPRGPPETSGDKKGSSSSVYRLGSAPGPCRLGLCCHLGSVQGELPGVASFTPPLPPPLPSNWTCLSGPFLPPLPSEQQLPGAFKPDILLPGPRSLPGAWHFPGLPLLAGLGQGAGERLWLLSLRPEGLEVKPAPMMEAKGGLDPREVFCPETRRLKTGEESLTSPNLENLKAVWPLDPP
# Procedure, shortened: as §1
# ETS2 = target: T8, ETS2 (Homo sapiens, UniProt P15036 1-469); conditions: protein: recombinant; tags: N-terminal GST; dsDNA, one strand shown
# T8 sequence: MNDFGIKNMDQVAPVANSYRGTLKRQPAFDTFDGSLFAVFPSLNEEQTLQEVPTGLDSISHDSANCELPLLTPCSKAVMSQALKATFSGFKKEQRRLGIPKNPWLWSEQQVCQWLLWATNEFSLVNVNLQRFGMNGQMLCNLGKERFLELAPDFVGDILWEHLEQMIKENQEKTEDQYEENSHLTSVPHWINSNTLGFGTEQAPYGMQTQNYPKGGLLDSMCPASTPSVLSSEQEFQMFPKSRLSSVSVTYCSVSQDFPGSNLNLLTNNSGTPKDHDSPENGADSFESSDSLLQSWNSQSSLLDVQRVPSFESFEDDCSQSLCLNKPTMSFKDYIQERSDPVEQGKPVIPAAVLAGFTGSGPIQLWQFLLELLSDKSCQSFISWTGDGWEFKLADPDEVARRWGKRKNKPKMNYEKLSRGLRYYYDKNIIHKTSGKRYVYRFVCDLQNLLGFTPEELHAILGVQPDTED
# Procedure, shortened: as §1
# SPDEF = target: T9, SPDEF (Homo sapiens, UniProt O95238 1-335); conditions: protein: recombinant; tags: N-terminal GST; dsDNA, one strand shown
# T9 sequence: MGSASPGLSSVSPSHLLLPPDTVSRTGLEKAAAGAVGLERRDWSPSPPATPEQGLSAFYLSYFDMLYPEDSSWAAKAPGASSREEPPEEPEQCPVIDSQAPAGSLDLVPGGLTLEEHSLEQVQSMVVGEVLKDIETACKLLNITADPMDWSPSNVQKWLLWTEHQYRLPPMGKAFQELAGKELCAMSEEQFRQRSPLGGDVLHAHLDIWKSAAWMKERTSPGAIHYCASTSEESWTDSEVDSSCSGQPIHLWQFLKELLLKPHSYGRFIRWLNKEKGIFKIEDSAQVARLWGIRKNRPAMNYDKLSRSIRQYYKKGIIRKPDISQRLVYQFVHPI
# Procedure, shortened: as §1
# ETV7 = target: T10, ETV7 (Homo sapiens, UniProt Q9Y603 1-341); conditions: protein: recombinant; tags: N-terminal GST; dsDNA, one strand shown
# T10 sequence: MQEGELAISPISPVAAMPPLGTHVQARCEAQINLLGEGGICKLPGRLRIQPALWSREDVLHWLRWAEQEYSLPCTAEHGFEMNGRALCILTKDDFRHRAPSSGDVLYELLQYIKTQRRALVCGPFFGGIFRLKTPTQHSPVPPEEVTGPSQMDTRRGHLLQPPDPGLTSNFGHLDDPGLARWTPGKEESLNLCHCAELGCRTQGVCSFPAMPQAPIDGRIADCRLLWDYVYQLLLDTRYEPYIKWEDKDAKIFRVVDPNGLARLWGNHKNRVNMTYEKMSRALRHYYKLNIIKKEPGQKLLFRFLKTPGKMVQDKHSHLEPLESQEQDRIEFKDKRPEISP
# Procedure, shortened: as §1
# ELF5 = target: T11, ELF5 (Homo sapiens, UniProt Q9UKW6-2 1-255); conditions: protein: recombinant; tags: N-terminal GST; dsDNA, one strand shown
# T11 sequence: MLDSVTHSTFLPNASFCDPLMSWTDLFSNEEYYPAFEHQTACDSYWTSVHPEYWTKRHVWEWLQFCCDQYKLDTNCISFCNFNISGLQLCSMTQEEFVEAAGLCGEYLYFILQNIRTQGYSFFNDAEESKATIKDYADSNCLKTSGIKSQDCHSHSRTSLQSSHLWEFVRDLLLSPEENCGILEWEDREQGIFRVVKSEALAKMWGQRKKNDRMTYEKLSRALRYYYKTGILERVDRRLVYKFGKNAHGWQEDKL
# Procedure, shortened: as §1
# ETV3 = target: T12, ETV3 (Homo sapiens, UniProt P41162-2 1-143); conditions: protein: recombinant; tags: N-terminal GST; dsDNA, one strand shown
# T12 sequence: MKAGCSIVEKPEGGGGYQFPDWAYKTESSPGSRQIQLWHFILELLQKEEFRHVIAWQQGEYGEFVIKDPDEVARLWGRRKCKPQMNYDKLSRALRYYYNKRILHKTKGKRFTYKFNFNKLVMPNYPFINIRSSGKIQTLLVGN
# Procedure, shortened: as §1
# ETV6 = ETV6 (Homo sapiens, UniProt P41212 1-452); conditions: protein: recombinant; tags: N-terminal GST; dsDNA, one strand shown
# Procedure, shortened: as §1
# CRX, sequence (O43186 whole entry): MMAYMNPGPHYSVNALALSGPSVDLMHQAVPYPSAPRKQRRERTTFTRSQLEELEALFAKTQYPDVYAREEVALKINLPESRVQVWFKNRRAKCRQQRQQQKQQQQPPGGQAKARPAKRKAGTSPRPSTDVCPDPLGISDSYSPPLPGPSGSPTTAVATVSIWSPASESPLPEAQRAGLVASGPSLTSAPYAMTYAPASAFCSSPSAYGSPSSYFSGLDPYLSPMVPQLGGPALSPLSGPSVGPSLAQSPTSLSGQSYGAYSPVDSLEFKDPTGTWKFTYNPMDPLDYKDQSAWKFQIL
# ELF4, sequence (Q99607 whole entry): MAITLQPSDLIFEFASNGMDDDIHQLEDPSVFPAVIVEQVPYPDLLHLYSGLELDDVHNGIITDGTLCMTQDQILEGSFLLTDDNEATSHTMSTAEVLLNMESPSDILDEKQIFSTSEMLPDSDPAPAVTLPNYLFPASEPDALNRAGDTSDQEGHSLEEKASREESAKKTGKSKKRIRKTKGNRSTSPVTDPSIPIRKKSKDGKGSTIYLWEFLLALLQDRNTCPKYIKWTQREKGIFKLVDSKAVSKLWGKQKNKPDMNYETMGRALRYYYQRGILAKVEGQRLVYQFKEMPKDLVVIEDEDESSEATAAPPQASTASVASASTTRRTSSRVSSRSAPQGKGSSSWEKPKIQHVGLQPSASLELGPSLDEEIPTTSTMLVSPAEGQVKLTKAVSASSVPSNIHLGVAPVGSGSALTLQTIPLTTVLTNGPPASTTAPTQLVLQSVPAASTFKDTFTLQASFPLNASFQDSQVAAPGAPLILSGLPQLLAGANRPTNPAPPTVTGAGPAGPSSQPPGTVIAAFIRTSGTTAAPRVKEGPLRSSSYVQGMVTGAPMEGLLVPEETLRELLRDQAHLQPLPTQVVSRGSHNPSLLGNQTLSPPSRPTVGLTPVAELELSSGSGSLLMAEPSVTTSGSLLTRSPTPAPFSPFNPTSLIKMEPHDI
# HSF1, sequence (Q00613 whole entry): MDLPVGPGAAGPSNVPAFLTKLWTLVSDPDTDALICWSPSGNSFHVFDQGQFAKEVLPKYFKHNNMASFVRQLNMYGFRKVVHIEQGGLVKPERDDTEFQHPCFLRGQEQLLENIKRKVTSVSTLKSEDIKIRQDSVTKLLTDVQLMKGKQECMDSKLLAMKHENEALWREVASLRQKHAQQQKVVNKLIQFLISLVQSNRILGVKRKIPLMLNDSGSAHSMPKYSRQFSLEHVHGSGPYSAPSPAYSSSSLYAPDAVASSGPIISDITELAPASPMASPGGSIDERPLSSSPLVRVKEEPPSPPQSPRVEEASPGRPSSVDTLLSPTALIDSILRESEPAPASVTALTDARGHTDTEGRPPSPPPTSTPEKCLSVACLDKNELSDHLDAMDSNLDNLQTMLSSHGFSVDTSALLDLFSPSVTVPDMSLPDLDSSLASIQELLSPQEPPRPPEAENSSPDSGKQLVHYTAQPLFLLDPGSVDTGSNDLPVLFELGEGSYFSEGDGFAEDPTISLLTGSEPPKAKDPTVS
# ETV1, sequence (P50549 whole entry): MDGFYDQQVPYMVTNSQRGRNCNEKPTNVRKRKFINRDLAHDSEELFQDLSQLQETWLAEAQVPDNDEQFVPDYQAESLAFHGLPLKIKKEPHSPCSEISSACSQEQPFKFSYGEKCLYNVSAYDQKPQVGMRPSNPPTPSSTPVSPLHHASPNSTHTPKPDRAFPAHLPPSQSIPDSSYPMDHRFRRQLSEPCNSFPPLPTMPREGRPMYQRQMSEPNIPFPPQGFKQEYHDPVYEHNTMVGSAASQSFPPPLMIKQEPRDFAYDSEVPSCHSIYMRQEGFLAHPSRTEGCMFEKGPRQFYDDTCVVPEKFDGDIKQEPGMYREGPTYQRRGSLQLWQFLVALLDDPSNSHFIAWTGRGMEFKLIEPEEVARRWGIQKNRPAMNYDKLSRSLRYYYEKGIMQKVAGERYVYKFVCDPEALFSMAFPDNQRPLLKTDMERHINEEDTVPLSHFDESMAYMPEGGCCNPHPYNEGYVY
# ETV5, sequence (P41161 whole entry): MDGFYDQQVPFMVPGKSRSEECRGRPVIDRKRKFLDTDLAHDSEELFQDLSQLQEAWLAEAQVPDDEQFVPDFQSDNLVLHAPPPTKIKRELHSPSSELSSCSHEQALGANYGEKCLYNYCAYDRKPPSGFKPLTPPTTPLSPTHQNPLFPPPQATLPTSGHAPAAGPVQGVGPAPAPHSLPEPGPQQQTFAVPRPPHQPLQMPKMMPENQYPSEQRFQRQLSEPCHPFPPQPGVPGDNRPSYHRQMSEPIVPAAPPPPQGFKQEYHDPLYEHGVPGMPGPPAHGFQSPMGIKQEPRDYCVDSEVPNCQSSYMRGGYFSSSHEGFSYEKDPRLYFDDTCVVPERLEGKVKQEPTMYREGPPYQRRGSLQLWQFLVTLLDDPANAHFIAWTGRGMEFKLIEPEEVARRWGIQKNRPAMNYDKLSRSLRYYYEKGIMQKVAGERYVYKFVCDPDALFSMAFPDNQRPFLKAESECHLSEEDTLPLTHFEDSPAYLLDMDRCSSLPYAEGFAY
# ETV6, sequence (P41212 whole entry): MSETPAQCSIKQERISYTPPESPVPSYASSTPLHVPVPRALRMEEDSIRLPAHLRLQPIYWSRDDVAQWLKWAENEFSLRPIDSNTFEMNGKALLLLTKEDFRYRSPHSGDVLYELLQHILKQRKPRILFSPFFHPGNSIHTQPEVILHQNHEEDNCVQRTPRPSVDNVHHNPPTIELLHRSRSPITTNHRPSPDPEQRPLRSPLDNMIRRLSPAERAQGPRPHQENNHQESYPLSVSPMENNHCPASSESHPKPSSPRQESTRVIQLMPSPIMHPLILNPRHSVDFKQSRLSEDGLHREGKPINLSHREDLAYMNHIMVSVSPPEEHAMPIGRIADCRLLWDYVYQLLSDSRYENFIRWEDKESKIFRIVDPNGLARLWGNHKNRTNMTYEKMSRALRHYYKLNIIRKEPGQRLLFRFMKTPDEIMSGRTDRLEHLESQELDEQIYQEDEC
sequence,measurement,setting,value
CACTTA,binding signal,FEV,"1.19 fold enrichment (6-mer frequency, TF over GST control)"
same,binding signal,ETV5,"1.2 fold enrichment (6-mer frequency, TF over GST control)"
same,binding signal,HSF1,"1.26 fold enrichment (6-mer frequency, TF over GST control)"
same,binding signal,SPIC,"1.08 fold enrichment (6-mer frequency, TF over GST control)"
same,binding signal,ELF4,"1.19 fold enrichment (6-mer frequency, TF over GST control)"
same,binding signal,ELK4,"1.13 fold enrichment (6-mer frequency, TF over GST control)"
same,binding signal,ETV2,"1.21 fold enrichment (6-mer frequency, TF over GST control)"
same,binding signal,ELF3,"1.24 fold enrichment (6-mer frequency, TF over GST control)"
same,binding signal,CRX,"1.62 fold enrichment (6-mer frequency, TF over GST control)"
same,binding signal,ETV1,"1.25 fold enrichment (6-mer frequency, TF over GST control)"
same,binding signal,ERF,"1.22 fold enrichment (6-mer frequency, TF over GST control)"
same,binding signal,ETV3L,"1.13 fold enrichment (6-mer frequency, TF over GST control)"
same,binding signal,ETS2,"1.22 fold enrichment (6-mer frequency, TF over GST control)"
same,binding signal,SPDEF,"1.34 fold enrichment (6-mer frequency, TF over GST control)"
same,binding signal,ETV7,"1.21 fold enrichment (6-mer frequency, TF over GST control)"
same,binding signal,ELF5,"1.18 fold enrichment (6-mer frequency, TF over GST control)"
same,binding signal,ETV3,"1.24 fold enrichment (6-mer frequency, TF over GST control)"
same,binding signal,ETV6,"1.23 fold enrichment (6-mer frequency, TF over GST control)"
